Test results as given in ChEMBL document CHEMBL3988442, “University of Dundee, Small-Polar-MMV Screening Library” (2021).
In all, about 48,000 compounds went through this assay and about 13,000 (27%) showed an effect of 50% or more. This is one part of the list.

Test system: Wolbachia pipientis
Experiment: Anti-Wolbachia Cell-Based Screen
Format: functional
Design: scale not given: in the data most compounds retested in dose-response had high values
Conditions: 5 µM

SMILES	Percent Effect [%]
O=C(CCC1CCCO1)NCCCO (centres undefined)	-3.139
COCCN1CCN(CCS(=O)(=O)C(F)(F)F)CC1C (centres undefined)	6.413
CCOCCC(=O)NCC1COc2c(cccc2OC)C1 (centres undefined)	-9.333
CC(=O)c1cn(CCC(=O)NCCC(=O)O)c2ccccc12	11.28
CCc1n[nH]c(C2CN(C(=O)Cc3ccc(C)nc3)CCO2)n1 (centres undefined)	17.82
COc1ccc(-c2ccnc3c2C(=O)CCC3)cc1	-3.402
CN(Cc1ccc(F)cc1F)CC(C)(CO)CO	-8.016
Cc1nc(N2CCN(C(=O)C3CC3)CC2)c2c(n1)c(C)nn2C	1.518
COc1cc(N2CCc3ncnc(-c4ccoc4)c3CC2)ncn1	-1.629
O=C(NCc1cccnc1)c1nc2c(s1)CCCN2c1ncccn1	-3.859
CCC[C@@H]1CN(Cc2ccc(C(F)(F)F)nc2)C[C@H]1NS(C)(=O)=O	-0.637
Cn1nccc1C(=O)N1CCOC(Cc2ccc(F)cc2)C1 (centres undefined)	-2.544
CNC(=O)c1nc(Cn2ncc3ccccc3c2=O)no1	-11.19
CCc1[nH]ncc1C(=O)N1CCCC(n2cccn2)C1 (centres undefined)	-0.4405
NC(=O)CCN(CC(=O)NCc1cccs1)c1ccc(F)cc1	110
CCc1cnccc1C(=O)NC1CCN(C(=O)C2CCCCC2)CC1	87.11
CC1CN(C(=O)c2cnn(-c3ccccn3)c2C(C)C)CC(C)(C)O1 (centres undefined)	3.589
N#Cc1ccc(CN2CCC(c3ccnn3CCO)CC2)cc1	-5.885
Cc1nc(CN2C(=O)CC[C@@H]3[C@H]2CCN3C(=O)c2ccccn2)cs1.O=C(O)C(F)(F)F	-0.4991
COC(=O)C1CCCN1C(=O)c1ccc(-n2nc(C)cc2C)cc1 (centres undefined)	-11.77
COc1ccc(CN2C[C@@H](OCc3csc(C)n3)[C@H]3COC[C@H]32)cc1.O=C(O)C(F)(F)F	-4.618
O=C(O)C(F)(F)F.O=C1C[C@H]2[C@@H](CCN2C(=O)c2ccccc2)N1CCN1CCOCC1	-5.805
Cc1cn2c(n1)CCC(NC(=O)CCn1ccnn1)C2 (centres undefined)	-2.127
CCSCCC(=O)NCc1cnn(-c2ccc(F)cc2F)c1	1.546
Cc1noc(C)c1CN(C)CCC(=O)N1CCc2sccc2C1	-7.36
CCN(Cc1ccoc1)C(=O)c1ccncc1O	2.225

SMILES	Percent Effect [%]
CC(=O)Nc1ccc(Cl)c(C(=O)N(C)C(C)c2ccncn2)c1 (centres undefined)	19.4
CS(=O)(=O)NCC1CCCN(C(=O)c2ccc3c(c2)CCC3)C1 (centres undefined)	-4.65
Cc1cccc2c1nc1n2[C@@H](CNC(=O)CCC(=O)O)COC1	-14.2
O=C(c1n[nH]c2c1CCN(Cc1nccs1)C2)N1CCOCC1	14.04
CC1(C)CC1(C(=O)N1CC(c2cccnc2)C1)c1ccc(F)cc1 (centres undefined)	-9.092
O=c1c(CN2CCCCC2)coc2ccc(Cl)cc12	-1.352
Cc1ccccc1NC1CCN(C(=O)CCc2ccco2)CC1	99.83
O=C(N[C@@H]1CNCCC[C@H]1O)c1ccc(OCCN2CCCC2)cc1	0.07573
CC(OCC(F)(F)F)C(=O)NCc1ccc(-n2cncn2)nc1 (centres undefined)	6.097
Cc1cccnc1N1CCN(C(=O)C(C)n2ccnc2C(C)C)CC1 (centres undefined)	-23.9
COCCn1c2c(ccc1=O)CCN(C(=O)Cc1ccsc1)CC2	97.29
Cc1n[nH]c(C2CN(C(=O)c3ccc(Cl)o3)CCO2)n1 (centres undefined)	-21.06
COCCOC(=O)N1CCN2C[C@@H](CO)[C@H](c3ccccc3)[C@H]2C1	99.06
Cc1ccc([C@@H]2CN(S(=O)(=O)N(C)C)C[C@H]2N(C)C)cc1	0.6697
O=C(O)C(F)(F)F.O=C1[C@@H]2CN(C3CCOCC3)C[C@H]2CCN1CC1CC1	-15.82
COC(=O)N1CCC(CNS(=O)(=O)c2cnn(C)c2)CC1	-8.062
O=C(Cn1cnc2cc3c(cc21)OCCCO3)NC1CCCCC1	96.56
Cc1cc(C(=O)N2CCCC(C)C2)ccc1NCC(=O)N1CCOCC1 (centres undefined)	106.6
O=C(N[C@H]1CN(C2CCOCC2)C[C@@H]1C1CC1)c1ccon1	-9.557
Cc1nn(C)c(C)c1CC(=O)NCc1cccnc1OC1CCCC1	8.742
CCSc1cc(C(=O)NCc2ccccc2O)ccn1	-4.116
COc1ccc([C@@H]2CN(c3cc(OC)nc(N)n3)C[C@H]2N(C)C)cc1	-18.13
Cn1c(C2CC2)nc2cc(NC(=O)C3(O)CCCC3)ccc21	-3.273
CC(C)(C)C(=O)NCCNCc1ccc(Cl)c2cccnc12	-7.376
Cn1nnnc1SCCNC(=O)c1cccc2ccnn12	0.6807
COc1cc(NC(=O)NCCO)ccc1N1CCOC1=O	-1.059

SMILES	Percent Effect [%]
Cc1nc(CN2C(=O)C[C@@H]3[C@@H]2CCN3C(=O)C2CCOCC2)cs1	6.269
c1cncc(O[C@H]2COCCN(CC3CC3)C2)c1	-6.13
OCCN1CCC(CNCc2cn(-c3ccccc3)nn2)CC1	3.58
Cc1nn(C)c(N2CCOCC2)c1CNCc1ccccc1CO	115.8
CCCNC(=O)C(C)Nc1ccc(COCC)cc1 (centres undefined)	-5.955
CS(=O)(=O)N1C[C@@H]2CC[C@H](C1)N(CCC(=O)NCc1ccccc1F)C2	-8.664
COCCN1CCC2(CCCN(Cc3ccoc3)C2)C1=O.O=C(O)C(F)(F)F (centres undefined)	89.97
O=C1N(Cc2cccc(F)c2F)CCCC1(O)CNCc1ccccc1 (centres undefined)	16.03
OC(CNCCn1cccn1)COc1ccc(F)cc1 (centres undefined)	3.915
CC(C)C(=O)NC1CCCN(C(=O)c2cc(Cl)ccc2O)C1 (centres undefined)	122.5
CC(C(=O)NCCc1ccc2c(c1)OCCO2)n1cncn1 (centres undefined)	104.6
CC(=O)N1CCC2(C1)c1ccccc1S(=O)(=O)N2Cc1ccccc1 (centres undefined)	103.8
CCc1n[nH]c(SCC(=O)N2C[C@@H]3CC[C@H](C2)N(CC=C(C)C)C3)n1	12.53
Cn1cncc1-c1nnc([C@H]2CCN(Cc3cccnc3)C2)o1	-10.77
O=c1c2sccc2ncn1Cc1cc(C2CC2)[nH]n1	88.09
CCn1cc(S(=O)(=O)NC(CO)Cc2c[nH]c3ccccc23)cn1 (centres undefined)	-10.13
c1nc2c(c(N3CCCC(Cn4cncn4)C3)n1)CCC2 (centres undefined)	-15.31
CCN(Cc1ccoc1)C(=O)c1ccc(C)c(S(N)(=O)=O)c1	0.3555
CN1CCC(CO[C@H]2CN(C(=O)c3cccn3C)[C@@H]3COC[C@H]23)CC1	-44.74
CS(=O)(=O)c1snnc1C1CCN(Cc2ccc3nccnc3c2)CC1	138.8
CC(C)[C@@H]1CN(c2ncc(F)cn2)C[C@H]1NS(=O)(=O)N(C)C	83.11
Cn1ccnc1C1CCCN(C(=O)c2ccncc2F)C1 (centres undefined)	111.1
CC(C(=O)O)N1CCc2onc(-c3ccc(F)c(F)c3)c2C1 (centres undefined)	-3.454
Cn1nc(C(=O)N2CCOCC2)c2c1CN(CC1CC1)C2.O=C(O)C(F)(F)F.O=C(O)C(F)(F)F	102.2
O=C(NCC1(O)CCSCC1)c1ccoc1	-3.908
CCC(CNC(=O)OC)(OC)c1ccccc1 (centres undefined)	1.829

SMILES	Percent Effect [%]
CC(C)CN1C[C@H]2N(c3ncccn3)CCC[C@@]2(C(=O)NCC2CC2)C1	98.73
CSCCC(C)NC(=O)N1CCSC(C)(C)C1 (centres undefined)	17.63
Nc1cc2c(nn1)CCN(C(=O)c1cccnc1Oc1ccccc1)C2	-19.15
COCC(=O)N1CCC2(CCC2NC(=O)c2ccn(C)c2)CC1 (centres undefined)	-13.3
CCCn1ccnc1-c1nccn1CCC(N)=O	-22.61
CCOc1ccc(C(=O)N2CCCC2c2c(C)nn(C)c2OC)cn1 (centres undefined)	122.4
O=C(CCc1nc(Cl)n[nH]1)N1CCC2(CCCN(CC3CCC3)C2=O)C1 (centres undefined)	-5.22
Cc1ccc(-c2[nH][nH]c(=O)c2CCN)cc1	116.2
O=C1N[C@@H]2CCN(C(=O)c3ccccc3)[C@@H]2C(=O)N1Cc1ccccc1	-7.073
Cc1cc2nc(CO[C@H]3CN(C4CCN(C)CC4)C[C@H]3F)[nH]c2cc1C	-19.54
COc1ccnc(NC(=O)c2cscc2C)c1	-3.049
Cc1nc(N2CCOCC2)nc2c1CCN(Cc1cccnc1)CC2.O=C(O)C(F)(F)F	-14.62
CC(=O)N1CC(=O)N(c2ccsc2)CC12CCN(Cc1ccoc1)C2 (centres undefined)	104.4
COC(=O)CNC(=O)c1nc(-c2ccccc2OC)c2cnccn12	100.8
CS(=O)(=O)N1CCC(c2cnc(-c3cn[nH]c3)cn2)CC1	122.9581
Cc1nnc(C(C)N2CCN(Cc3ccc(C(F)(F)F)cc3)CC2)o1 (centres undefined)	124.3
CCOc1ccc(N(C)S(=O)(=O)c2c[nH]c(C(C)C)n2)cc1	-17.69
CCN(Cc1noc(C2CCC2)n1)C(=O)c1cnc2ccccc2c1	94.43
CS(=O)(=O)c1nnc(NC(=O)CCc2cccc(Cl)c2)[nH]1	-4.467
Cn1c(=O)ccn(CC(=O)N2CCCC(n3cccn3)C2)c1=O (centres undefined)	-17.99
CSCCC(NC(N)=O)C(=O)N1CCC(Cc2ccccc2)CC1 (centres undefined)	-1.467
COc1ccc(C(CO)NC(=O)Nc2cccc(C#N)c2)cc1 (centres undefined)	-8.791
Nc1cc(C(=O)NCC2CCN(Cc3cccc(O)c3)C2)ccn1 (centres undefined)	-106.2
Cc1cc(NC(=O)N2CCN(C)CC2C)n(CCC#N)n1 (centres undefined)	-16.44
Cn1ccnc1CN1CCc2ncnc(N3CCCC3)c2CC1.O=C(O)C(F)(F)F	15.66
CC(=O)N1CCC2(CC1)CC(NS(C)(=O)=O)c1ccccc1O2 (centres undefined)	119.8
